Our source for the Potency values is PubChem BioAssay (NCATS).

Inconclusive results are not listed. Where a call stands in place of a potency, no number is given. The source made the active and inactive calls. The call rests on the fitted dose curve; in most records, active means well fitted cell-killing curve with a large enough effect; inconclusive means small, poorly fitted or top-dose-only effect, or effect the other way; inactive means flat fitted curve, though single readings scatter.

For this assay, the system named is HeLa. The assay is described as follows: Primary qHTS to identify gynecologic anti-cancer compounds using libraries of approved drugs and bioactive compounds (AID 1345084). Further: nearly all actives have a fitted effect of over 55% in size. The settings on record: Gynecologic cancer cell panel viability, ATPlite luminescence, 48 h; series mostly up to 57.5 µM. Put shortly:
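Cell viability after 48 h drug treatment, ATPlite luminescence readout; five doses.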
Turning to `CC1(C)CCC(C)(C)c2cc3c(cc21)Sc1ccccc1N=C3c1ccc(C(=O)O)cc1`, the Potency result was “inactive”.

For `O=C(O)c1n[nH]c2c1C[C@H]1C[C@@H]21`, the Potency entry is “inactive”. `COc1cc(C2Oc3c(O)cc(CCCO)cc3C2CO)ccc1O[C@H]1O[C@H](C)[C@@H](O)[C@H](O)[C@@H]1O` (some centres not stated): the Potency entry is “inactive”. The result for `CC(=C/C(=O)O)/C=C/[C@]1(O)[C@@]2(C)CO[C@]1(C)C[C@H](O[C@@H]1O[C@H](CO)[C@@H](O)[C@H](O)[C@H]1O)C2` reads “inactive”; that for `CC1(C)CC[C@]2(C(=O)O)CC[C@]3(C)C(=CCC4[C@@]5(C)C[C@H](O)[C@H](O[C@@H]6OC[C@H](O)[C@H](O)[C@H]6O)[C@@](C)(CO)C5CC[C@]43C)[C@@H]2C1` (some centres not stated), “inactive”; that for `C1CCN2CC3C[C@@H](CN4CCCC[C@@H]34)[C@H]2C1`, “inactive”. Regarding `COc1ccc(C)c2sc(NC(=O)c3ccncc3)nc12`, the Potency result was “inactive”.

In the case of `CC(C)[C@@H](C)/C=C/[C@@H](C)[C@H]1CC[C@H]2C3=CC=C4C[C@@H](O)CC[C@]4(C)[C@H]3CC[C@]12C`, the Potency entry was “inactive”. With `COc1ccccc1CC(C(=O)O)N(C)C(=O)c1ccccc1` (configuration not stated), the Potency entry was “inactive”.

As to `C=C1[C@@H]2[C@H]3OC(=O)C(=C)[C@@H]3CC[C@@](C)(O)[C@@H]2C[C@@H]1O[C@@H]1O[C@H](CO)[C@@H](O)[C@H](O)[C@H]1O`, the Potency entry was “inactive”.

In the case of `COCCCNCC1COc2ccccc2O1` (configuration not stated), the Potency result is “inactive”.

As to `COc1cc(/C=C/C(=O)OC2CC(OC(C)=O)C(OC(C)=O)C3C2CCC2C(=O)OC(c4ccoc4)CC23C)ccc1O[C@@H]1O[C@H](CO)[C@@H](O)[C@H](O)[C@H]1O` (some centres not stated), the Potency entry is “inactive”.
